Experimental data published in PubChem BioAssay (NCI).
Compounds without any hit were thinned out: in the full panel of roughly 79,000, 15% have a hit. The source made the active and inactive calls. No stated cut-off is given here; in the data, active means growth inhibition above about 70%; inactive means the rest.

How the values were obtained:
[1] = NCI Yeast Anticancer Drug Screen. Data for the mec2-1 strain (AID 157); conditions: S. cerevisiae mec2-1 strain, hits give high values
Outline: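 mec2-1 yeast strain, carrying an alteration in DNA damage repair or cell cycle control, was exposed to compounds; growth inhibition was measured relative to vehicle-treated controls.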

[2] = NCI Yeast Anticancer Drug Screen. Data for the sgs1 mgt1 strain (AID 161);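 further: 0% = growth of cultures given vehicle only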; conditions: S. cerevisiae sgs1 mgt1 strain, hits give high values
Outline: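 Growth of a repair-deficient yeast mutant was monitored after compound treatment and expressed as inhibition relative to vehicle-treated cultures.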

[3] = NCI Yeast Anticancer Drug Screen. Data for the CLN2oe strain (AID 163);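 further: 0% = growth of vehicle-only control cultures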; conditions: S. cerevisiae CLN2oe strain, hits give high values
Outline: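 Yeast cells carrying a defined cell-cycle control alteration were exposed to test compounds. Growth inhibition was scored against vehicle-treated control cultures.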

[4] = NCI Yeast Anticancer Drug Screen. Data for the cln2 rad14 strain (AID 165);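 further: 0% = growth equal to vehicle treated cultures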; conditions: S. cerevisiae cln2 rad14 strain, hits give high values
Outline: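 Yeast carrying cln2 and rad14 alterations (cell cycle control and DNA damage repair) were exposed to compounds. Growth inhibition was measured against vehicle-treated controls.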

[5] = NCI Yeast Anticancer Drug Screen. Data for the bub3 strain (AID 167); conditions: S. cerevisiae bub3 mutant strain, hits give high values
Outline: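 Inhibition values come from growth of compound-treated mutant yeast normalised to vehicle-treated controls.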

[6] = NCI Yeast Anticancer Drug Screen. Data for the mlh1 strain (AID 171);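 further: 0% = growth of vehicle-treated control cultures of the same strain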; conditions: S. cerevisiae mlh1 strain growth inhibition, hits give high values
Outline: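 Yeast carrying a defined genetic alteration in DNA damage repair or cell cycle control were exposed to test compounds. Growth inhibition was measured relative to vehicle-treated controls.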

[7] = NCI Yeast Anticancer Drug Screen. Data for the sgs1 strain (AID 173);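 further: 0% = growth of vehicle-only control cultures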; conditions: S. cerevisiae sgs1 mutant, hits give high values
Outline: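 Yeast mutant strains carrying defined defects in DNA damage repair or cell cycle control were exposed to test compounds. Growth inhibition was scored against vehicle-treated controls.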

[8] = NCI Yeast Anticancer Drug Screen. Data for the mlh1 rad18 strain (AID 175); conditions: S. cerevisiae mlh1 rad18 strain growth inhibition, hits give high values
Outline: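 Growth inhibition of the yeast strain was measured after compound exposure and expressed relative to vehicle-treated controls. The strain carries defined defects in DNA damage repair.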

[9] = NCI Yeast Anticancer Drug Screen. Data for the rad18 strain (AID 177); conditions: S. cerevisiae rad18 mutant growth inhibition, hits give high values
Outline: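 Yeast carrying a defined DNA damage repair alteration were exposed to compounds. Growth inhibition was expressed relative to vehicle-treated controls.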

[10] = NCI Yeast Anticancer Drug Screen. Data for the rad52 strain (AID 147);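 further: 0% = growth of vehicle-treated control cultures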; conditions: S. cerevisiae rad52 mutant growth inhibition, hits give high values
Outline: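 Yeast strain carrying a DNA damage repair alteration was exposed to test compounds. Growth inhibition was measured relative to vehicle-treated controls.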

[11] = NCI Yeast Anticancer Drug Screen. Data for the wt1 strain (AID 149);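 further: 0% = growth of vehicle-treated wt1 cultures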; conditions: S. cerevisiae wt1 strain (SPY 50644) growth inhibition, hits give high values
Outline: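 Vehicle-normalised growth inhibition; strain wt1; compound exposure.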

[12] = NCI Yeast Anticancer Drug Screen. Data for the rad50EPP+ strain (AID 151);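 further: 0% = growth of vehicle-treated control cultures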; conditions: S. cerevisiae rad50 mutant strain, hits give high values
Outline: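 Yeast strain carrying rad50 alteration (rad50EPP+) exposed to compounds; growth inhibition measured relative to vehicle-treated controls.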

[13] = NCI Yeast Anticancer Drug Screen. Data for the mgt1 strain (AID 153); conditions: S. cerevisiae mgt1 mutant growth inhibition, hits give high values
Outline: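 Yeast mgt1 strain (DNA repair/cell-cycle alteration panel) exposed to compounds; growth inhibition measured relative to vehicle-treated controls.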

[14] = NCI Yeast Anticancer Drug Screen. Data for the rad14 strain (AID 159);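 further: 0% = growth of vehicle-treated control cultures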; conditions: S. cerevisiae rad14 strain growth inhibition, hits give high values
Outline: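 Vehicle-treated cultures served as the baseline for growth inhibition of a DNA repair-mutant yeast strain exposed to each compound.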

[15] = NCI Yeast Anticancer Drug Screen. Data for the wt2 strain (AID 169);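 further: 0% = growth of vehicle-treated yeast cultures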; conditions: S. cerevisiae wt2 strain growth inhibition, hits give high values
Outline: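 Yeast cells were exposed to test compounds, and growth inhibition was measured relative to vehicle-treated controls.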

[16] = at 5.0 µM (retest, dose inferred, filed as 0.5)
[17] = at 50.0 µM (retest, dose inferred, filed as 5.0)

Measured: growth inhibition

CNC(=O)OCC1C2=C(C(=O)C(C)=C(N)C2=O)N2CC3C(N3C)C12OC (stereo not drawn)
inactive: [1]; at 100.0 µM 49% | [2]; [16] 30% | [2]; [17] 64% | [2]; at 50.0 µM 42.1% | [3]; at 1.2 µM 20% | [3]; at 3.7 µM 22% | [3]; at 11.0 µM 17% | [3]; at 33.0 µM 35% | [3]; at 100.0 µM 37% | [4]; [16] 10% | [4]; [17] 44% | [4]; at 50.0 µM 43.1% | [5]; at 1.2 µM 1% | [5]; at 3.7 µM -4% | [5]; [16] 20% | [5]; at 11.0 µM -5% | [5]; at 33.0 µM 9% | [5]; [17] 43% | [5]; at 50.0 µM 29.4% | [5]; at 100.0 µM 23% | [6]; at 1.2 µM -17% | [6]; at 3.7 µM -4% | [6]; at 11.0 µM -6% | [6]; at 33.0 µM 14% | [6]; at 100.0 µM 39% | [7]; at 1.2 µM 4% | [7]; at 3.7 µM 8% | [7]; at 11.0 µM 18% | [7]; at 33.0 µM 29% | [7]; at 100.0 µM 54% | [8]; [16] 63% | [8]; at 50.0 µM 67.4% | [9]; at 1.2 µM 12% | [9]; at 3.7 µM 13% | [9]; at 11.0 µM 39%
active: [8]; [17] 92% | [9]; at 33.0 µM 73% | [9]; at 100.0 µM 86%

O=C(Nc1cc(Cl)ccc1Cl)C(Cl)(Cl)Cl
active: [8]; [17] 70%
inactive: [10]; at 1.2 µM 1% | [10]; at 3.7 µM 6% | [10]; at 11.0 µM 12% | [10]; at 33.0 µM 22% | [10]; at 100.0 µM 30% | [11]; at 1.2 µM 0% | [11]; at 3.7 µM 2% | [11]; at 11.0 µM 4% | [11]; at 33.0 µM 6% | [11]; at 100.0 µM 6% | [12]; at 1.2 µM 2% | [12]; at 3.7 µM 8% | [12]; at 11.0 µM 14% | [12]; at 33.0 µM 22% | [12]; at 100.0 µM 25% | [13]; at 1.2 µM 1% | [13]; at 3.7 µM 3% | [13]; at 11.0 µM 6% | [13]; at 33.0 µM 5% | [13]; at 100.0 µM -22% | [1]; at 1.2 µM 1% | [1]; at 3.7 µM 6% | [1]; [16] -4% | [1]; at 11.0 µM 11% | [1]; at 33.0 µM 19% | [1]; [17] 58% | [1]; at 50.0 µM 61.3% | [1]; at 100.0 µM 25% | [14]; at 1.2 µM 3% | [14]; at 3.7 µM 6% | [14]; at 11.0 µM 13% | [14]; at 33.0 µM 21% | [14]; at 100.0 µM 30% | [2]; [16] 1% | [2]; [17] 32% | [2]; at 50.0 µM 24.1% | [3]; at 1.2 µM 4% | [3]; at 3.7 µM 5% | [3]; at 11.0 µM 10% | [3]; at 33.0 µM 7% | [3]; at 100.0 µM 9% | [4]; [16] 32% | [4]; [17] -6% | [4]; at 50.0 µM -52.4% | [5]; at 1.2 µM -1% | [5]; at 3.7 µM 3% | [5]; [16] -11% | [5]; at 11.0 µM 8% | [5]; at 33.0 µM 10% | [5]; [17] 31% | [5]; at 50.0 µM 28.1% | [5]; at 100.0 µM 12% | [15]; at 1.2 µM 1% | [15]; at 3.7 µM 2% | [15]; at 11.0 µM 5% | [15]; at 33.0 µM 3% | [15]; at 100.0 µM 6% | [6]; at 1.2 µM 1% | [6]; at 3.7 µM 4% | [6]; at 11.0 µM 5% | [6]; at 33.0 µM 12% | [6]; at 100.0 µM 20% | [7]; at 1.2 µM 1% | [7]; at 3.7 µM 3% | [7]; at 11.0 µM 7% | [7]; at 33.0 µM 10% | [7]; at 100.0 µM 19% | [8]; [16] -1% | [8]; at 50.0 µM 63.6% | [9]; at 1.2 µM 2% | [9]; at 3.7 µM 4% | [9]; at 11.0 µM 16% | [9]; at 33.0 µM 23% | [9]; at 100.0 µM 31%
